These results are taken from PubChem BioAssay (NCI).

About 83,000 compounds went through this panel and 20% of them were active in at least one assay; those are over-represented in the sample as a whole.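 Compound tested at a single concentration for 48 hours in 96-well plates; a percent growth value below 10 was scored as active.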 A number with no mark means an inactive call. The source made the active and inactive calls.

Among the test systems are NCI-H23 lung; NCI-H226 lung; NCI-H322M lung; HOP-62 NSCLC; NCI-H460 lung; HOP-92 NSCLC; A549/ATCC NSCLC; 786-0 renal; COLO 205 colon; DU-145 prostate; K-562 leukemia; MALME-3M melanoma; MDA-MB-231 breast; SF-268 CNS; SF-295 CNS; SF-539 CNS; UACC-257 melanoma; M14 melanoma; RXF 393 renal.
Assay in all cases: NCI-60 one-dose screen, 48 h (100 = growth as untreated, 0 = no growth, -100 = all killed)
Holding throughout (conditions): 10 µM unless noted

In the case of `NS(=O)(=O)c1ccc(N2CC(c3nc4ccccc4[nH]3)CC2=O)cc1` (stereo not drawn), the growth was 90.3% in the assay on NCI-H23 lung; 97.1% in the assay on NCI-H226 lung; 88.9% in the assay on NCI-H322M lung; 85.4% in the assay with HOP-62 NSCLC; 100% in the assay on NCI-H460 lung; 100% in the assay on HOP-92 NSCLC. In addition, the growth is 99.5% in the assay with A549/ATCC NSCLC; 102% in the assay with 786-0 renal; 101% with COLO 205 colon; 109% with DU-145 prostate; 97.2% in the assay with K-562 leukemia; 92.9% in the assay with MALME-3M melanoma. The growth in the assay with MDA-MB-231 breast is 85.4%; in the assay on SF-268 CNS it was 96.1%; in the assay on SF-295 CNS it was 99.9%; in the assay on SF-539 CNS, 96.6%; in the assay with UACC-257 melanoma, 109%; in the assay with M14 melanoma, 96.9%.
As for `CC1C(C)N(C(=O)CCl)c2ccccc2N1C(=O)CCl` (stereo not drawn), the growth in the assay with NCI-H23 lung was -61.1% (active); with NCI-H226 lung it was 13.7%; in the assay with NCI-H322M lung, 3.9% (active); in the assay with HOP-62 NSCLC, -67.3% (active); with NCI-H460 lung, -37.3% (active); with HOP-92 NSCLC, -40.7% (active). Further, the growth in the assay with A549/ATCC NSCLC is 38.4%; in the assay on 786-0 renal, -55.1% (active); in the assay on COLO 205 colon, -70.6% (active); in the assay on DU-145 prostate, -94.9% (active); with K-562 leukemia, -0.205% (active); with MDA-MB-231 breast, -53.8% (active). Besides, the growth with RXF 393 renal was -53.9% (active); with SF-268 CNS, -77.9% (active); in the assay with SF-295 CNS, -66.7% (active); with SF-539 CNS, -94.8% (active); in the assay on UACC-257 melanoma it was -70.3% (active); in the assay on M14 melanoma it was -81.8% (active).
`CN(C)CCC(=O)Nc1ccc(-n2cc(-c3cccc(NC(=S)Nc4cccc(-c5cn(-c6ccc(NC(=O)CCN(C)C)cc6)nn5)c4)c3)nn2)cc1`: the growth is 89.1% with NCI-H23 lung; 135% in the assay with NCI-H226 lung; 92.4% in the assay on NCI-H322M lung; 105% with HOP-62 NSCLC; 95.6% in the assay on NCI-H460 lung; 101% with HOP-92 NSCLC. Besides, the growth is 88.6% in the assay with A549/ATCC NSCLC; 101% in the assay with 786-0 renal; 99.4% with COLO 205 colon; 115% in the assay on DU-145 prostate; 18.6% with K-562 leukemia; 107% in the assay with MDA-MB-231 breast. The growth in the assay with RXF 393 renal was 135%; in the assay on SF-268 CNS, 98.6%; with SF-295 CNS, 65.3%; in the assay with SF-539 CNS it was 97.6%; with UACC-257 melanoma, 117%; with M14 melanoma it was 112%.
Consider `COc1ccc(-c2nnc3c4[nH]cnc4ncn23)c(OC)c1`, for which the growth with NCI-H23 lung was 22.3%; in the assay on NCI-H226 lung, 43.5%; in the assay on NCI-H322M lung, 32.9%; in the assay on HOP-62 NSCLC, 25.8%; with NCI-H460 lung, 39.4%; in the assay on HOP-92 NSCLC, 52.9%. The growth was 71.6% in the assay on A549/ATCC NSCLC; 21.3% in the assay on 786-0 renal; 32.5% with COLO 205 colon; 26.5% with DU-145 prostate; 11.5% in the assay with K-562 leukemia; 37.4% in the assay on MALME-3M melanoma. Moreover, the growth was 29% in the assay with MDA-MB-231 breast; 33% in the assay on SF-268 CNS; 20.1% in the assay with SF-295 CNS; 14.6% in the assay on SF-539 CNS; 40.6% in the assay with UACC-257 melanoma; 10.5% in the assay on M14 melanoma.
As for `COC(=O)[C@H](Cc1cn(C)cn1)NC(=O)[C@H](Cc1ccccc1)NC(=O)Nc1cc(C(F)(F)F)cc(C(F)(F)F)c1`, the growth is -83.3% [100 µM] (active) in the assay with NCI-H23 lung; -50.9% [100 µM] (active) with NCI-H226 lung; -94.2% [100 µM] (active) in the assay with NCI-H322M lung; -97.4% [100 µM] (active) in the assay on HOP-62 NSCLC; -50% [100 µM] (active) in the assay with NCI-H460 lung; -97.3% [100 µM] (active) in the assay with HOP-92 NSCLC. In addition, the growth in the assay on A549/ATCC NSCLC was -85.6% [100 µM] (active); in the assay on 786-0 renal it was -91.4% [100 µM] (active); in the assay on COLO 205 colon, -82.1% [100 µM] (active); in the assay on DU-145 prostate it was -99.7% [100 µM] (active); in the assay on K-562 leukemia it was -60.2% [100 µM] (active); with MALME-3M melanoma, -86.3% [100 µM] (active). Moreover, the growth is -90.8% [100 µM] (active) with MDA-MB-231 breast; -84.3% [100 µM] (active) in the assay on RXF 393 renal; -94.8% [100 µM] (active) in the assay with SF-268 CNS; -94% [100 µM] (active) in the assay with SF-539 CNS; -96.6% [100 µM] (active) with UACC-257 melanoma; -90.9% [100 µM] (active) in the assay with M14 melanoma.
For the molecule `COc1ccc(-n2cnc3cc(C(=O)N4CCCCC4)ccc32)cc1`, the growth with NCI-H23 lung is 95.5%; in the assay on NCI-H226 lung it was 95.3%; in the assay with NCI-H322M lung, 102%; in the assay on HOP-62 NSCLC, 91.4%; in the assay with NCI-H460 lung, 101%; in the assay with HOP-92 NSCLC it was 95.3%. In addition, the growth with A549/ATCC NSCLC was 103%; with 786-0 renal, 100%; in the assay with COLO 205 colon it was 105%; in the assay on DU-145 prostate, 111%; with K-562 leukemia, 99.4%; with MALME-3M melanoma, 97%. Besides, the growth with MDA-MB-231 breast is 96.4%; in the assay on SF-268 CNS it was 105%; in the assay on SF-295 CNS, 97.9%; with SF-539 CNS it was 98.1%; with UACC-257 melanoma it was 101%; with M14 melanoma, 101%.
Turning to `COc1ccc2c(=O)c(OC)c(-c3cc(OC)c(OC)c(OC)c3)oc2c1`, the growth is 86.4% in the assay on NCI-H23 lung; 91.3% in the assay with NCI-H226 lung; 89.1% in the assay with NCI-H322M lung; 82.8% with HOP-62 NSCLC; 102% in the assay on NCI-H460 lung; 46.5% in the assay on HOP-92 NSCLC. For the same molecule, the growth was 44.1% in the assay on A549/ATCC NSCLC; 67.8% with 786-0 renal; 129% in the assay on COLO 205 colon; 109% with DU-145 prostate; 87.1% in the assay on K-562 leukemia; 113% in the assay on MALME-3M melanoma. Also, the growth in the assay with MDA-MB-231 breast was 84.1%; in the assay on SF-268 CNS, 100%; with SF-295 CNS, 113%; in the assay with SF-539 CNS it was 91.5%; with M14 melanoma, 109%.
Turning to `CCC(=O)Nc1cc2c(cc1Cl)-c1ccccc1C2`, the growth is 89.1% in the assay with NCI-H23 lung; 81.7% in the assay with NCI-H226 lung; 106% with NCI-H322M lung; 97.6% in the assay on HOP-62 NSCLC; 98.2% in the assay on NCI-H460 lung; 76.9% in the assay on HOP-92 NSCLC. Moreover, the growth is 94.2% with A549/ATCC NSCLC; 91.5% with 786-0 renal; 99.4% with COLO 205 colon; 109% in the assay with DU-145 prostate; 104% with K-562 leukemia; 74.5% in the assay on MDA-MB-231 breast. The growth with RXF 393 renal was 102%; with SF-268 CNS it was 84.3%; with SF-295 CNS it was 121%; in the assay on SF-539 CNS, 94.3%; in the assay with UACC-257 melanoma, 96.6%; in the assay on M14 melanoma, 102%.
